# Assay results as given in the supplement of paper PMC8975748.
# Counter-ions that a name gives are not always drawn. ± gives the standard deviation of the averaged measurements.
# Experiments:
# [1] = test system: Saccharomyces cerevisiae BY4741 SeMeCo community; experiment: z-score of prototroph abundance vs DMSO median; higher = larger share of this subpopulation than in DMSO controls; settings: 10 µM; 24 h; SM minimal medium; subpopulation (auxotrophy): Prototroph
# Summary of the method: (§1)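 A Saccharomyces cerevisiae BY4741 community carried four plasmids, each restoring one auxotrophy and encoding a distinct fluorescent protein. It was pre-grown overnight to OD600 1.0, diluted to 0.3, and 70 µl was added to 384-well plates acoustically predosed with library drugs (10 µM final), then grown 24 h in minimal SM medium. Cells were paraformaldehyde-fixed and imaged by automated confocal microscopy, with single-auxotroph fluorescent strains setting thresholds and autofluorescence correction. Each subpopulation's abundance was scored as a z-score against the vehicle-well median.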
# [2] = test system: Saccharomyces cerevisiae BY4741 SeMeCo community; experiment: z-score of subpopulation abundance vs DMSO median, subpopulation auxotrophic for M; higher = larger share of this subpopulation than in DMSO controls; settings: 10 µM; 24 h; SM minimal medium; subpopulation (auxotrophy): M
# Summary of the method: as §1
# [3] = test system: Saccharomyces cerevisiae BY4741 SeMeCo community; experiment: z-score of subpopulation abundance vs DMSO median, subpopulation auxotrophic for L; higher = larger share of this subpopulation than in DMSO controls; settings: 10 µM; 24 h; SM minimal medium; subpopulation (auxotrophy): L
# Summary of the method: as §1
# [4] = test system: Saccharomyces cerevisiae BY4741 SeMeCo community; experiment: z-score of subpopulation abundance vs DMSO median, subpopulation auxotrophic for U; higher = larger share of this subpopulation than in DMSO controls; settings: 10 µM; 24 h; SM minimal medium; subpopulation (auxotrophy): U
# Summary of the method: as §1
# [5] = test system: Saccharomyces cerevisiae BY4741 SeMeCo community; experiment: z-score of subpopulation abundance vs DMSO median, subpopulation auxotrophic for H; higher = larger share of this subpopulation than in DMSO controls; settings: 10 µM; 24 h; SM minimal medium; subpopulation (auxotrophy): H
# Summary of the method: as §1
# [6] = test system: Saccharomyces cerevisiae BY4741 SeMeCo community; experiment: z-score of subpopulation abundance vs DMSO median, subpopulation auxotrophic for LU; higher = larger share of this subpopulation than in DMSO controls; settings: 10 µM; 24 h; SM minimal medium; subpopulation (auxotrophy): LU
# Summary of the method: as §1
# [7] = test system: Saccharomyces cerevisiae BY4741 SeMeCo community; experiment: z-score of subpopulation abundance vs DMSO median, subpopulation auxotrophic for UM; higher = larger share of this subpopulation than in DMSO controls; settings: 10 µM; 24 h; SM minimal medium; subpopulation (auxotrophy): UM
# Summary of the method: as §1
# [8] = test system: Saccharomyces cerevisiae BY4741 SeMeCo community; experiment: z-score of subpopulation abundance vs DMSO median, subpopulation auxotrophic for HL; higher = larger share of this subpopulation than in DMSO controls; settings: 10 µM; 24 h; SM minimal medium; subpopulation (auxotrophy): HL
# Summary of the method: as §1
# [9] = test system: Saccharomyces cerevisiae BY4741 SeMeCo community; experiment: z-score of subpopulation abundance vs DMSO median, subpopulation auxotrophic for HLU; higher = larger share of this subpopulation than in DMSO controls; settings: 10 µM; 24 h; SM minimal medium; subpopulation (auxotrophy): HLU
# Summary of the method: as §1
# [10] = test system: Saccharomyces cerevisiae BY4741 SeMeCo community; experiment: z-score of subpopulation abundance vs DMSO median, subpopulation auxotrophic for HLM; higher = larger share of this subpopulation than in DMSO controls; settings: 10 µM; 24 h; SM minimal medium; subpopulation (auxotrophy): HLM
# Summary of the method: as §1
# [11] = test system: Saccharomyces cerevisiae BY4741 SeMeCo community; experiment: z-score of subpopulation abundance vs DMSO median, subpopulation auxotrophic for LUM; higher = larger share of this subpopulation than in DMSO controls; settings: 10 µM; 24 h; SM minimal medium; subpopulation (auxotrophy): LUM
# Summary of the method: as §1
# [12] = test system: Saccharomyces cerevisiae BY4741 SeMeCo community; experiment: z-score of subpopulation abundance vs DMSO median, subpopulation auxotrophic for HLUM; higher = larger share of this subpopulation than in DMSO controls; settings: 10 µM; 24 h; SM minimal medium; subpopulation (auxotrophy): HLUM
# Summary of the method: as §1
# [13] = test system: Saccharomyces cerevisiae BY4741 SeMeCo community; experiment: mean cell size (pixel area) (pixels); higher = larger cells; settings: 10 µM; 24 h; SM minimal medium
# Summary of the method: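 Harmony analysis of automated confocal images of paraformaldehyde-fixed yeast gave the mean cell pixel area per well. The yeast was a Saccharomyces cerevisiae BY4741 community carrying four plasmids, each with a fluorescent marker and each complementing one auxotrophy, incubated for 24 h in SM medium containing drug at a final 10 µM in 384-well plates. Results are averaged over 3 replicates. Same SeMeCo high-content imaging drug screen: Selleck FDA-approved drugs at 10 µM, 24 h in SM medium, 384-well plates, 3 replicates.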
# [14] = test system: Saccharomyces cerevisiae BY4741 SeMeCo community; experiment: z-score of subpopulation abundance vs DMSO median, subpopulation auxotrophic for HM; higher = larger share of this subpopulation than in DMSO controls; settings: 10 µM; 24 h; SM minimal medium; subpopulation (auxotrophy): HM
# Summary of the method: as §1
# [15] = test system: Saccharomyces cerevisiae BY4741 SeMeCo community; experiment: z-score of subpopulation abundance vs DMSO median, subpopulation auxotrophic for HU; higher = larger share of this subpopulation than in DMSO controls; settings: 10 µM; 24 h; SM minimal medium; subpopulation (auxotrophy): HU
# Summary of the method: as §1
# [16] = test system: Saccharomyces cerevisiae BY4741 SeMeCo community; experiment: z-score of subpopulation abundance vs DMSO median, subpopulation auxotrophic for HUM; higher = larger share of this subpopulation than in DMSO controls; settings: 10 µM; 24 h; SM minimal medium; subpopulation (auxotrophy): HUM
# Summary of the method: as §1
# [17] = test system: Saccharomyces cerevisiae BY4741 SeMeCo community; experiment: z-score of subpopulation abundance vs DMSO median, subpopulation auxotrophic for LM; higher = larger share of this subpopulation than in DMSO controls; settings: 10 µM; 24 h; SM minimal medium; subpopulation (auxotrophy): LM
# Summary of the method: as §1
Compound,z-score of prototroph abundance [1],z-score of subpopulation abundance [2],z-score of subpopulation abundance [3],z-score of subpopulation abundance [4],z-score of subpopulation abundance [5],z-score of subpopulation abundance [6],z-score of subpopulation abundance [7],z-score of subpopulation abundance [8],z-score of subpopulation abundance [9],z-score of subpopulation abundance [10],z-score of subpopulation abundance [11],z-score of subpopulation abundance [12],mean cell size [13],z-score of subpopulation abundance [14],z-score of subpopulation abundance [15],z-score of subpopulation abundance [16],z-score of subpopulation abundance [17]
COc1ccc(Cl)cc1C(=O)NCCc1ccc(S(=O)(=O)NC(=O)NC2CCCCC2)cc1 [Glyburide (Glibenclamide)],-0.6,-0.21,1.58,-0.59,0.81,-0.07,-0.02,1.09,0.43,-0.04,1.11,0.01,,,,,
CC1(C)S[C@@H]2[C@H](NC(=O)[C@H](N)c3ccc(O)cc3)C(=O)N2[C@H]1C(=O)O [Amoxicillin Sodium],0.37,0.97,-0.33,-0.06,-0.8,-0.7,-0.03,-1.14,-0.65,,-0.05,-0.2,12.5 ± 0.31,-0.22,-0.71,-0.13,
CO/N=C(\C(=O)N[C@@H]1C(=O)N2C(C(=O)O)=C(COC(C)=O)CS[C@H]12)c1csc(N)n1 [Cefotaxime sodium],-0.43,0.24,,1.03,,0.37,0.17,-0.46,0.33,0,0.05,0.47,12.36 ± 0.028,-0.37,-0.11,-0.16,1.08
NC12CC3CC(CC(C3)C1)C2 [Amantadine],0,-0.63,,-0.38,0.12,0.79,0.12,-0.09,0.22,-0.36,-0.04,-0.31,12 ± 0.17,-0.03,-0.15,0.47,0.28
CN1[C@@H]2CC[C@H]1C[C@@H](OC(=O)c1c[nH]c3ccccc13)C2 [Tropisetron HCl],-1,1.04,0.79,-0.06,-0.68,1,0.28,-0.91,0.2,,0.15,1.3,,0.26,-0.68,0.19,1.09
C[C@H]1COc2c(N3CCN(C)CC3)c(F)cc3c(=O)c(C(=O)O)cn1c23 [Levofloxacin hydrate],-1.38,0.54,,0.27,0.26,1.73,0.61,0.74,0.84,0.07,1.66,0.84,12.5 ± 0.29,0.64,0.77,0.55,1.34
CC[C@H](c1ccc(O)cc1)[C@@H](CC)c1ccc(O)cc1 [Hexestrol],1.27,0.45,,-0.6,,-1.49,-0.86,-0.81,-0.58,-0.94,-1.39,-1.21,12.7 ± 0.21,-0.94,-0.58,-0.88,-0.2
